Measurements: the supplement of paper PMC10849652
The full data set covers some 8,800 targets. This sample favours those with a hit. About 0.5% of all pairs of compound and target were hits.

Legend:
Test in all cases: log2 fold change, soluble protein after heating vs DMSO (PISA); higher = thermal stabilisation; K562 lysate, 10 uM; active = over 0.2 and 3.5 SD of the protein, either way, in both replicates (recomputed)
erlotinib = compound: C#Cc1cccc(Nc2ncnc3cc(OCCOC)c(OCCOC)cc23)c1 [erlotinib]
Method in brief: (§1)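 K562 pellets were dounce-homogenised in PBS pH 7.4 with 1 mM MgCl2, and the crude extract at 1 mg/mL protein was treated with 10 μM compound for 30 min. Aliquots were heated for 3 min across 48°C-58°C, pooled, and brought to 0.5% NP-40 at 4°C; soluble protein was the supernatant after 21,000xg for 90 min. Soluble protein was quantified by TMTpro 16plex LC-MS/MS with channel sums equalised, and reported as log2 fold change in thermal stability against DMSO controls, with values from duplicates.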

[1] = compound: C/C(=N\NC(=O)C1=CC(=CC=C1)S(=O)(=O)N2CCOCC2)/C3=C(C=CC(=C3)Cl)O
Method in brief: as §1

[2] = compound: C1=CC(=CC=C1C2=NC3=C(N2)C=C(C=C3)C(=O)N)OC4=CC=C(C=C4)Cl
Method in brief: as §1

[3] = compound: C1=CC2=C(C=CC(=C2)/C=C\3/C(=O)NC(=NCC4=CC=CS4)S3)N=C1
Method in brief: as §1

[4] = compound: C1=CC2=NC=CN=C2C=C1/C=C/3\C(=O)NC(=O)S3
Method in brief: as §1

[5] = compound: C1=CC=C(C=C1)C2=NC(=C(N2)C3=CC=NC=C3)C4=CC(=C(C=C4)Cl)O
Method in brief: as §1

[6] = compound: C1=CC=C2C(=C1)C3=NNC4=CC=CC(=C43)C2=O
Method in brief: as §1

[7] = compound: C1CCN(C1)C(=O)NC2=CC=CC(=C2)NC3=NC=C(C(=N3)NCCC4=CN=CN4)Br
Method in brief: as §1

[8] = compound: C1CN(CCC1(CC2=CC=C(C=C2)Cl)N)C3=NC=NC4=C3C=CN4
Method in brief: as §1

IRAK-1-4 Inhibitor I = compound: C1COCCN1CCN2C3=CC=CC=C3N=C2NC(=O)C4=CC(=CC=C4)[N+](=O)[O-] [IRAK-1-4 Inhibitor I]
Method in brief: as §1

ibrutinib = compound: C=CC(=O)N1CCC[C@@H](n2nc(-c3ccc(Oc4ccccc4)cc3)c3c(N)ncnc32)C1 [ibrutinib]
Method in brief: as §1

[9] = compound: CC(=O)c1cnc2ccc(-c3cc(Cl)c(O)c(Cl)c3)nc2c1N[C@H]1CC[C@H](CN(C)C)CC1
Method in brief: as §1

ralimetinib = compound: CC(C)(C)Cn1c(N)nc2ccc(-c3[nH]c(C(C)(C)C)nc3-c3ccc(F)cc3)nc21 [ralimetinib]
Method in brief: as §1

[10] = compound: CC(C)(O)CC(=O)NCCn1ccc2ncnc(Nc3ccc(Oc4cccc(C(F)(F)F)c4)c(Cl)c3)c21
Method in brief: as §1

[11] = compound: CC(C)C1=C2N=C(C=C(N2N=C1)NCC3=CC=CC=C3)NCCCCCCN
Method in brief: as §1

[12] = compound: CC1=C(C(CC(=O)N1)C2=CC=C(C=C2)C(F)(F)F)C(=O)NC3=C(C=C4C(=C3)C=NN4)F
Method in brief: as §1

[13] = compound: CC1=C(C2=C(C=C1)C(=O)C3=CC=CC=C3N2CCCN)C
Method in brief: as §1

[14] = compound: CC1=C(C=C(C=C1)NC(=O)C2=CC(=CC=C2)C(C)(C)C#N)NC3=CC4=C(C=C3)N=CN(C4=O)C
Method in brief: as §1

[15] = compound: CC1=C(C=C(C=C1)NC(=O)C2=CC(=CC=C2)N(C)C)NC(=O)C3=CC=C(C=C3)O
Method in brief: as §1

[16] = compound: CC1=CC=C(C=C1)SC2=C3C=C(SC3=CN=C2)C(=O)N
Method in brief: as §1

Measured: log2 fold change

HDAC10 (UniProt Q969S8)
UniProt Q969S8, sequence (Q969S8 whole entry, looked up): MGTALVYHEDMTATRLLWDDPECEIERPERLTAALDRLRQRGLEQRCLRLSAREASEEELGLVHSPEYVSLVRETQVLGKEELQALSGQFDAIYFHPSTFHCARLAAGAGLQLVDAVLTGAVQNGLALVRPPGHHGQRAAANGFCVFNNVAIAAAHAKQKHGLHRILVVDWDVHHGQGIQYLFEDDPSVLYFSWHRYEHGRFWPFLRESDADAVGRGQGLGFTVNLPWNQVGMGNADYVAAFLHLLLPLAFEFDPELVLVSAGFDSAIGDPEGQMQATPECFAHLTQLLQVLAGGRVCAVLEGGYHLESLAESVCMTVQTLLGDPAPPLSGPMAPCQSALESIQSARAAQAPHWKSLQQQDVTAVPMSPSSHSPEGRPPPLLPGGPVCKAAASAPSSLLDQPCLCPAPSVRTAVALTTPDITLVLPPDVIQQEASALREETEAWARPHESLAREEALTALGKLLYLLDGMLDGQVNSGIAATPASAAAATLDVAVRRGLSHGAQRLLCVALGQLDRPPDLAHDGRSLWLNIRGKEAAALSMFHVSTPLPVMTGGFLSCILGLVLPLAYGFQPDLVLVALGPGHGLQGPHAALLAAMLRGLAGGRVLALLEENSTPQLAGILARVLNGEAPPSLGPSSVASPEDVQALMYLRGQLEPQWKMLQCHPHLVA
inactive: erlotinib 0.064 | [1] 0.126 | [2] 0.035 | [3] -0.155 | [4] -0.201 | [5] -0.111 | [6] -0.043 | [7] -0.204 | [8] 0.053 | IRAK-1-4 Inhibitor I 0.016 | ibrutinib -0.038 | [9] 0.019 | ralimetinib -0.106 | [10] 0.144 | [11] -0.207 | [12] -0.11 | [13] -0.088 | [14] 0.037 | [15] 0.022 | [16] 0.017

IL18R1 (UniProt Q13478)
inactive: erlotinib -0.029 | [1] -0.493 | [2] -0.136 | [3] 0.147 | [4] 0.041 | [5] 0.152 | [6] 0.079 | [7] -0.155 | [8] 0.058 | IRAK-1-4 Inhibitor I -0.043 | ibrutinib -0.177 | [9] 0.117 | ralimetinib -0.261 | [10] -0.463 | [11] 0.053 | [12] -0.066 | [13] -0.031 | [14] 0.061 | [15] 0.15 | [16] 0.097

GRK6 isoform 2 (UniProt P43250)
inactive: erlotinib -0.014 | [1] -0.126 | [2] 0.015 | [3] -0.009 | [4] -0.046 | [5] -0.063 | [6] 0.284 | [7] -0.161 | [8] 0.108 | IRAK-1-4 Inhibitor I 0.053 | ibrutinib 0.083 | [9] 0.04 | ralimetinib -0.073 | [10] -0.068 | [11] -0.036 | [12] 0.021 | [13] -0.092 | [14] 0.048 | [15] -0.049 | [16] -0.005

INTS7 (UniProt Q9NVH2)
UniProt Q9NVH2, sequence (Q9NVH2 whole entry, looked up): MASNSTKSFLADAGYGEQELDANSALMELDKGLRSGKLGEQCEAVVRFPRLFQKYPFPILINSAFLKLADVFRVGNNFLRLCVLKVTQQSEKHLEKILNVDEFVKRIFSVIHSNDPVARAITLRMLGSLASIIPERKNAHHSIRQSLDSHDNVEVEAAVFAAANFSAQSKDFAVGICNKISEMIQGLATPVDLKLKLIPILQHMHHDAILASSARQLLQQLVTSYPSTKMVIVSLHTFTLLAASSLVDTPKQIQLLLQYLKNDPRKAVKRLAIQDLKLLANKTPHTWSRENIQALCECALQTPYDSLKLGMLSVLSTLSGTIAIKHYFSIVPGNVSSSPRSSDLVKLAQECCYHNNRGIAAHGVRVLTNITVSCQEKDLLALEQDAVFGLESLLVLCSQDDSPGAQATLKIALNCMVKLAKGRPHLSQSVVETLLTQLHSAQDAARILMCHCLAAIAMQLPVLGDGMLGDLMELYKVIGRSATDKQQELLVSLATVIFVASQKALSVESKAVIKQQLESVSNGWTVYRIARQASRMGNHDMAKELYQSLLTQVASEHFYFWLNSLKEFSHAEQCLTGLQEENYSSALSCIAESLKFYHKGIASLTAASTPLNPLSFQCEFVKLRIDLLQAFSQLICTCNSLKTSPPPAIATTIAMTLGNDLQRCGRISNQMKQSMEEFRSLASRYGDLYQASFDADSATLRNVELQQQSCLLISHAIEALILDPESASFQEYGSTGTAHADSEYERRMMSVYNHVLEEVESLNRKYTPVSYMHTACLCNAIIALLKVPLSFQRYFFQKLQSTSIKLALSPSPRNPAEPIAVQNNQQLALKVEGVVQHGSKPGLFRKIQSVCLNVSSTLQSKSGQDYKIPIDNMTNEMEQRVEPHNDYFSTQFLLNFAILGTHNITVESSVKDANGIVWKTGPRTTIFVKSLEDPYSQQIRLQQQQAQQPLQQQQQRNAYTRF
inactive: erlotinib 0.076 | [1] -0.183 | [2] -0.01 | [3] 0.041 | [5] -0.044 | [6] 0.026 | [7] -0.019 | [8] 0.035 | IRAK-1-4 Inhibitor I 0 | ibrutinib 0.012 | [9] 0.061 | ralimetinib 0.083 | [10] -0.024 | [11] 0.023 | [12] 0.023 | [13] -0.09 | [15] 0.007 | [16] 0.039
active: [4] 0.441 | [14] 0.543

GRK2 (UniProt P25098)
UniProt P25098, sequence (P25098 whole entry, looked up): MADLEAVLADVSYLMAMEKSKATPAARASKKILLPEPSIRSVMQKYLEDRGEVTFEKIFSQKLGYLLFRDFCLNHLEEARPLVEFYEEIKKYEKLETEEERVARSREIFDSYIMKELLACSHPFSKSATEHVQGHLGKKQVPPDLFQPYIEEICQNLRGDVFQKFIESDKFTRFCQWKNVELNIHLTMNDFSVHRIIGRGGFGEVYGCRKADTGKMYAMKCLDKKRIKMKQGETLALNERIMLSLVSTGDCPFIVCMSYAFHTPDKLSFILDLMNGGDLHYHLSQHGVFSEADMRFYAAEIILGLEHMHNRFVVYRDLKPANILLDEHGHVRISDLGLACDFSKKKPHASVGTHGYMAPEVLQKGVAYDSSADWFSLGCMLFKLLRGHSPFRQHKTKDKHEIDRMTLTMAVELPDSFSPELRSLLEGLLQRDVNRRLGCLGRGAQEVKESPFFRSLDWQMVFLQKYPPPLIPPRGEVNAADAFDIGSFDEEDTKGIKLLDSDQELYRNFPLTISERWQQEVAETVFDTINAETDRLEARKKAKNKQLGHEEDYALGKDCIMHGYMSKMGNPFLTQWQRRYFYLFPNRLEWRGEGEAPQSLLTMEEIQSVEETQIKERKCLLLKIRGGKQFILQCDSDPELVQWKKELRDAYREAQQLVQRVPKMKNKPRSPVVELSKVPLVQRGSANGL
active: [8] 0.536
inactive: erlotinib 0.023 | [1] 0.028 | [2] 0.015 | [3] 0.115 | [4] -0.005 | [5] -0.025 | [6] -0.098 | [7] -0.026 | IRAK-1-4 Inhibitor I -0.002 | ibrutinib 0.002 | [9] 0.011 | ralimetinib 0.006 | [10] 0.036 | [11] 0 | [12] 0.151 | [13] 0.014 | [14] -0.048 | [15] 0.007 | [16] -0.031

GSTM4 (UniProt Q03013)
UniProt Q03013, sequence (Q03013 whole entry, looked up): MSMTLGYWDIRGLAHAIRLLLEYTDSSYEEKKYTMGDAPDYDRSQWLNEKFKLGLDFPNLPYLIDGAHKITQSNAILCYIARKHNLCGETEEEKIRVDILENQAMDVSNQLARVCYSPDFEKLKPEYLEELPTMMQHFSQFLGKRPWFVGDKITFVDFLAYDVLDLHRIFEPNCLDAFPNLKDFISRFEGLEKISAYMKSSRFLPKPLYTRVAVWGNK
inactive: erlotinib 0.006 | [1] -0.044 | [2] -0.073 | [3] -0.026 | [4] 0.141 | [5] 0.046 | [6] -0.025 | [7] -0.109 | [8] -0.025 | IRAK-1-4 Inhibitor I -0.064 | ibrutinib -0.139 | [9] -0.006 | ralimetinib -0.013 | [10] -0.051 | [11] -0.079 | [12] 0.096 | [13] 0.037 | [14] -0.136 | [15] -0.027 | [16] 0.042

GLYR1 (UniProt Q49A26)
inactive: erlotinib 0.025 | [1] 0.061 | [2] -0.018 | [3] 0.021 | [4] 0.041 | [5] 0.029 | [6] -0.01 | [7] 0.11 | [8] 0.035 | IRAK-1-4 Inhibitor I 0.006 | ibrutinib 0.113 | [9] 0.017 | ralimetinib 0.038 | [10] -0.15 | [11] 0.033 | [12] 0.07 | [14] 0.126 | [15] 0.106 | [16] 0.032
active: [13] -0.339

H2AFY (UniProt O75367)
UniProt O75367, sequence (O75367 whole entry, looked up): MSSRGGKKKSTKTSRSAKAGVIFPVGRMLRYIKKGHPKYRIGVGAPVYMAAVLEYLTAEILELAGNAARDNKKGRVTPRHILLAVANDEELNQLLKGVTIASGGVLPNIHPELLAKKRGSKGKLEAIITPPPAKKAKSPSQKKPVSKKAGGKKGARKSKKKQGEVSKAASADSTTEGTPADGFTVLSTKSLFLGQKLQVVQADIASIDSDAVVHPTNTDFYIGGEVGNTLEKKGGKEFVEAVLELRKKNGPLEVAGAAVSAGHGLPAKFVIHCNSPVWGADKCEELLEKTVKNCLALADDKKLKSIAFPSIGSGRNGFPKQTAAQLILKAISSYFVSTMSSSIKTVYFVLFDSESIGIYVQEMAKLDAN
inactive: erlotinib 0.02 | [1] -0.026 | [2] 0.049 | [3] 0.069 | [4] 0.013 | [5] 0.069 | [6] 0.081 | [7] -0.051 | [8] -0.113 | IRAK-1-4 Inhibitor I 0.02 | ibrutinib 0.051 | [9] -0.056 | ralimetinib -0.025 | [10] -0.043 | [11] 0 | [12] -0.003 | [13] -0.148 | [14] -0.053 | [15] -0.033 | [16] -0.001

HADH isoform 2 (UniProt Q16836)
inactive: erlotinib -0.052 | [1] 0.065 | [2] 0.023 | [3] 0.08 | [4] -0.03 | [5] 0.003 | [6] -0.015 | [7] -0.015 | [8] -0.028 | IRAK-1-4 Inhibitor I 0.008 | ibrutinib -0.004 | [9] 0.02 | ralimetinib -0.023 | [10] -0.011 | [11] -0.036 | [12] 0.013 | [13] -0.045 | [14] -0.039 | [15] 0.028 | [16] 0.004

HNRNPD isoform 3 (UniProt Q14103)
UniProt Q14103, sequence (Q14103 whole entry, looked up): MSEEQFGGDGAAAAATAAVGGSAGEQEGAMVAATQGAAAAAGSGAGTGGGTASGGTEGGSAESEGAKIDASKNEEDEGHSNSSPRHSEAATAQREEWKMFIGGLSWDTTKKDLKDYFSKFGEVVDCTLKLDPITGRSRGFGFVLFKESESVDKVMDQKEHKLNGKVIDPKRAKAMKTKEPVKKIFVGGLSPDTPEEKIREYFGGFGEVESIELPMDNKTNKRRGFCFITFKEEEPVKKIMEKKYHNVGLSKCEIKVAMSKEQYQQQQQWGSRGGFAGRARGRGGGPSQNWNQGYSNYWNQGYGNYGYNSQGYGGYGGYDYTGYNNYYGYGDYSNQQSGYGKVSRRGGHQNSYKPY
inactive: erlotinib -0.056 | [1] -0.133 | [2] -0.1 | [3] -0.181 | [4] -0.036 | [5] -0.11 | [6] 0.021 | [7] 0.108 | [8] -0.043 | IRAK-1-4 Inhibitor I -0.057 | ibrutinib -0.081 | [9] -0.065 | ralimetinib -0.046 | [10] 0.104 | [11] -0.026 | [12] -0.096 | [13] -0.052 | [14] 0 | [15] 0.036 | [16] -0.007

HDHD5 (UniProt Q9BXW7)
UniProt Q9BXW7, sequence (Q9BXW7 whole entry, looked up): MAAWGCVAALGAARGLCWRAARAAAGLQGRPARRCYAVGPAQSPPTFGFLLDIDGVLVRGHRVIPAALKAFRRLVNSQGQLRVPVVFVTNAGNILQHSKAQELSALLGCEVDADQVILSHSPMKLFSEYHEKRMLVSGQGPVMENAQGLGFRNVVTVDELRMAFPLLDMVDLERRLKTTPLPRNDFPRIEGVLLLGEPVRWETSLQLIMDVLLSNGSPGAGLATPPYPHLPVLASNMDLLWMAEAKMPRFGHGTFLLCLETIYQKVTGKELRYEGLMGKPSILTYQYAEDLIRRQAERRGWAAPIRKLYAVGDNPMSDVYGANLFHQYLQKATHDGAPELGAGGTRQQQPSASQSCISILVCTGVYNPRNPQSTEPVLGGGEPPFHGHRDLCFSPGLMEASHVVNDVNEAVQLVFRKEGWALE
inactive: erlotinib -0.015 | [1] -0.038 | [2] 0.012 | [3] 0.07 | [4] 0.022 | [5] -0.006 | [6] -0.027 | [7] -0.023 | [8] -0.05 | IRAK-1-4 Inhibitor I 0.051 | ibrutinib -0.027 | [9] 0.018 | ralimetinib 0 | [10] 0.073 | [11] -0.042 | [12] 0.011 | [13] -0.023 | [14] -0.007 | [15] 0.024 | [16] -0.001

GOLPH3 (UniProt Q9H4A6)
UniProt Q9H4A6, sequence (Q9H4A6 whole entry, looked up): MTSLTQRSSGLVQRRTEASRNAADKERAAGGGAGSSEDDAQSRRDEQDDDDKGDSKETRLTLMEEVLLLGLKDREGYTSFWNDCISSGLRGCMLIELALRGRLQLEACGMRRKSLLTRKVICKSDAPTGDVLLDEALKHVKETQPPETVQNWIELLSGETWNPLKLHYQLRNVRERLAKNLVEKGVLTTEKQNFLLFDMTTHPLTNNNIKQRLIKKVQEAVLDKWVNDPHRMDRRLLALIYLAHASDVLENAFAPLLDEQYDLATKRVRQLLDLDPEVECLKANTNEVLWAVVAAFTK
inactive: erlotinib 0.022 | [1] -0.041 | [2] -0.075 | [3] 0.017 | [4] 0.012 | [5] 0.004 | [6] 0.019 | [7] -0.008 | [8] -0.02 | IRAK-1-4 Inhibitor I 0.035 | ibrutinib 0.024 | [9] 0 | ralimetinib 0.034 | [10] -0.019 | [11] 0.043 | [12] -0.023 | [13] 0.001 | [14] -0.02 | [15] -0.023 | [16] 0.004

ILK (UniProt Q13418)
UniProt Q13418, sequence (Q13418 whole entry, looked up): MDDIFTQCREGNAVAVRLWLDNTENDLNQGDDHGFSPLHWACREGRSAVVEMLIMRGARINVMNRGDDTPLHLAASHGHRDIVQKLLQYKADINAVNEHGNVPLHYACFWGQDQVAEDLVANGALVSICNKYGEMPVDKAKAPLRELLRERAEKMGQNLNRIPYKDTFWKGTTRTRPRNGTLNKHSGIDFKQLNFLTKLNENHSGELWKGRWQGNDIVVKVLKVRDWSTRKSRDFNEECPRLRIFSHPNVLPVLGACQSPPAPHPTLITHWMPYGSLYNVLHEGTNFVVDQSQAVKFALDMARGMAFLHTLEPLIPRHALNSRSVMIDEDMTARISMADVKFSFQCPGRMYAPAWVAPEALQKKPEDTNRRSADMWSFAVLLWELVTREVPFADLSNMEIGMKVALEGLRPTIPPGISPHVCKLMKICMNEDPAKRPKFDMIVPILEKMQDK
inactive: erlotinib 0.112 | [1] 0.025 | [2] 0.019 | [3] 0.012 | [4] 0.002 | [5] -0.018 | [6] -0.04 | [7] 0.029 | [8] -0.035 | IRAK-1-4 Inhibitor I 0.045 | ibrutinib 0.017 | [9] 0.006 | ralimetinib 0 | [10] -0.022 | [11] -0.007 | [12] 0.013 | [13] -0.02 | [14] 0.049 | [15] -0.001 | [16] 0.057

GOLGA6B (UniProt A6NDN3)
inactive: erlotinib 0.092 | [1] -0.061 | [2] -0.082 | [3] 0.033 | [4] 0.08 | [5] -0.013 | [6] -0.054 | [7] 0.011 | [8] 0.032 | IRAK-1-4 Inhibitor I -0.022 | ibrutinib -0.034 | [9] 0.003 | ralimetinib -0.047 | [10] -0.187 | [11] -0.057 | [12] -0.127 | [13] -0.114 | [14] 0.045 | [15] 0.066 | [16] 0

HNRNPD isoform 2 (UniProt Q14103)
inactive: erlotinib -0.001 | [1] -0.014 | [2] -0.022 | [3] -0.027 | [4] 0.049 | [5] 0.014 | [6] -0.023 | [7] 0.012 | [8] -0.009 | IRAK-1-4 Inhibitor I 0.018 | ibrutinib 0 | [9] -0.142 | ralimetinib -0.039 | [10] -0.01 | [11] 0.016 | [12] -0.046 | [13] 0.001 | [14] 0.034 | [15] -0.014 | [16] -0.011

INTS14 (UniProt Q96SY0)
UniProt Q96SY0, sequence (Q96SY0 whole entry, looked up): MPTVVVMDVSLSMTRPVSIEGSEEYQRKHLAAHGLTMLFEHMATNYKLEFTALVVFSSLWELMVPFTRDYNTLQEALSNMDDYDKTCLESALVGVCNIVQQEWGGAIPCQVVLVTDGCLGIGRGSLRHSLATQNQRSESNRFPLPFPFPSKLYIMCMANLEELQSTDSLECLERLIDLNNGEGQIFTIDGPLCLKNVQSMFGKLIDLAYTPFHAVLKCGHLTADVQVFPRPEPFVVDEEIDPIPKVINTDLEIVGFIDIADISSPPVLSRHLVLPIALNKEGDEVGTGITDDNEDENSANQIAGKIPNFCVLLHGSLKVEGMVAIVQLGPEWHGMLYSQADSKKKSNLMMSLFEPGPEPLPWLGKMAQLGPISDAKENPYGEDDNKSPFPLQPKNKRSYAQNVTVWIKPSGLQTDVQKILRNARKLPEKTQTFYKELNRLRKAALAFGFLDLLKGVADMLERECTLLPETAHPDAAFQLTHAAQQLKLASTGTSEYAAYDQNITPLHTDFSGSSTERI
inactive: erlotinib 0.007 | [1] -0.13 | [2] 0.025 | [3] 0.008 | [4] -0.012 | [5] -0.001 | [6] 0.018 | [7] -0.01 | [8] 0 | IRAK-1-4 Inhibitor I 0.006 | ibrutinib -0.006 | [9] -0.008 | ralimetinib 0.023 | [10] -0.012 | [11] -0.048 | [12] -0.003 | [13] -0.029 | [14] -0.004 | [15] 0.006 | [16] -0.01
